# ASM inhibitor – Inhibitors of Secretory Acid Sphingomyelinase (S-ASM): qHTS. placental ASM, HMU-PC fluorogenic substrate, 60 min. AID 504937, 2011. Sphingomyelin phosphodiesterase (Homo sapiens), P17405. Potency, µM (top dose mostly 57.5 µM), inactives show at the highest dose activity change, negative = inhibition, actives largely listed as inhibitors. hit rate 0.006% among 340,000; further: potency means the concentration at half of the fitted maximal effect
#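 HMU-PC0 cleavage (9 uM final) by human placental ASM, 60 min at 37 °C following 10 min compound exposure at RT; stopped at pH 10, fluorescence Ex 386/Em 447 nm.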
# ERG-DNA inh – qHTS for Small Molecule Inhibitors of the ERG Ets/DNA interaction | AID 624246, 2012 | fluorescence polarization, His-ERG Ets domain / labelled DNA | Potency, µM (titrated, usually from 76.9 µM), inactives show at the highest dose FP activity, negative = inhibition, hits mostly inhibitors | hit rate 0.028% among 370,000; active means well fitted inhibition curve with a large enough effect in the polarisation, with a control signal flat; inconclusive means small, poorly fitted or top-dose-only effect, or effect the other way, or a change in a side signal; inactive means no such curve, though single readings can be large or run the other way; the % refers to the polarisation;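 further: polarization taken with two DNA probes labelled with fluorescein and Texas red; potency means the concentration at half of the fitted maximal effect; % of control where 0% means no effect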
#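 His-tagged ERG Ets domain (1 uM in the protein solution; 300mM KCl, 50mM Tris-HCl, 1mM EDTA, 1mM DTT, pH 7.5) received compound, then a probe mix of 5 nM fluorescein-DNA and 100nM Texas-615-DNA. Fluorescence polarization was read for both dyes.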
# RXFP1 antag – qHTS Assay for Antagonists of the Relaxin Receptor RXFP1; Relaxin receptor 1 (Homo sapiens), Q9HBX9; HEK293-RXFP1, relaxin-stimulated cAMP HTRF, 30 min; hits give low values; activity change, negative = inhibition, % at 57.5 µM; hit rate 0.59% among 350,000; AID 1259400, 2018;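 active means activity change of -60% or lower, but not beyond a set lower limit; inconclusive means change between -60% and -40%, or beyond the set limit; inactive means change above -40%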; further: on the % scale 0 is the no-effect control and ±100 the full control effect
# Target sequence (Q9HBX9 whole entry, looked up): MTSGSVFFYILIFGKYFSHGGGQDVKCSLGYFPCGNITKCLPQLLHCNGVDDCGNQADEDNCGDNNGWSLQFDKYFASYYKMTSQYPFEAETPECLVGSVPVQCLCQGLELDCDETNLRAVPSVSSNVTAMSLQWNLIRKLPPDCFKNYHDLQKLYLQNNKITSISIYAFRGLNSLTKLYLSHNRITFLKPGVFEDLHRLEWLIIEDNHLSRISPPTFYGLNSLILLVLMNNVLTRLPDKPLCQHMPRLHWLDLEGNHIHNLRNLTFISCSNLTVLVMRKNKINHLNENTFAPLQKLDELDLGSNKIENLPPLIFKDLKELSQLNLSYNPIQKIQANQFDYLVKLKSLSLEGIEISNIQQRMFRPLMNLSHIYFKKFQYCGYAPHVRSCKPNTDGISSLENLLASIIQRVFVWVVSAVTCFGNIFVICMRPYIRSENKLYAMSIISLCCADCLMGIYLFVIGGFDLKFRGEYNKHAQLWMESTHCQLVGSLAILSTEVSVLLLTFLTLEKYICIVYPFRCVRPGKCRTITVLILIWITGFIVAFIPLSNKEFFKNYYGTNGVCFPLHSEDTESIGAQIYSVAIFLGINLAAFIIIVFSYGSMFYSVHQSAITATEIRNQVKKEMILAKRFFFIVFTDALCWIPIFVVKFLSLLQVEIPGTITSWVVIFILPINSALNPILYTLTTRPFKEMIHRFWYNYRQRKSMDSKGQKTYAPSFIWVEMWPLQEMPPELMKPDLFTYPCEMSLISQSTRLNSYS
# RXFP1 agonist – qHTS Assay for Agonists of the Relaxin Receptor RXFP1; Relaxin receptor 1 (Homo sapiens), Q9HBX9; HEK293T-RXFP1 cAMP TR-FRET, 30 min; response scale: percent of porcine relaxin response, buffer zero; Potency, µM (highest dose often 57.5 µM), for the others: at the top dose activation, actives largely listed as activators; hit rate 0.3% among 370,000; AID 2676, 2010; further: potency means the concentration at half of the fitted maximal effect; on the % scale 0 is the no-effect control and ±100 the full control effect; nearly all actives have a fitted effect of over 60% in size
#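 HEK293T cells stably expressing RXFP1 were pretreated with the PDE4 inhibitor Ro 20174, exposed to compounds for 30 min at 37C, lysed, and cAMP was read by TR-FRET. Data normalized to buffer (basal) and 29 nM porcine relaxin (100%).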
# miR-21 act – qHTS Assay for Modulators of miRNAs and/orActivators of miR-21. AID 2288, 2010. 340,000 tested, under 10 active. Potency, µM (titrated, usually from 38.3 µM), without a hit: at the highest dose activity change, positive = activation, usual class: activators. HeLa miR-21 FLuc reporter, luciferase, 48 h;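 further: % of control where 0% means no effect; miR-21 action dims this reporter so a rising signal means less miR-21 action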
#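 HeLa miR-21-FLuc reporter line, endogenous miR-21; 2000 cells/well in DMEM/10% FBS; compound titration up to ~40uM final, 48 h, 37 degree Celsius; luciferase detection reagent, 15 min lysis, CCD luminescence.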
# Mito fusion act – qHTS Assay for Small Molecule Inhibitors of Mitochondrial Division or Activators of Mitochondrial Fusion. AID 485298, 2010. hit rate 0.23% among 320,000. Potency, µM (doses to about 46.1 µM), for the others: at the highest dose growth rescue (activation), usual class: activators. S. cerevisiae fusion-defective mutant growth rescue, CellTiterGlo 48 h; further: potency means the concentration at half of the fitted maximal effect; % of control where 0% means no effect; nearly all actives have a fitted effect of over 45% in size
#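 Yeast fusion mutant, YPEG (non-fermentable carbon), compound, 48 h at 37C non-permissive; CellTiterGlo added, 10 min RT, luminescence read. Rescued growth = division inhibition.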
# * hit, by the source's call; i = inactive; ? = inconclusive; · = no result shown. Only some compounds are listed: those with a hit (about 0.72% of all), similar ones and a draw of the others. Unless noted, the call rests on the fitted dose curve; in most records, active means well fitted curve in the direction sought with a large enough effect; inconclusive means small, poorly fitted or top-dose-only effect, or another doubt; inactive means no such curve, though single readings can be large; an effect the other way counts as inactive or inconclusive.
SMILES,ASM inhibitor,ERG-DNA inh,RXFP1 antag,RXFP1 agonist,miR-21 act,Mito fusion act
COc1ccc(OC)c(CN2CCCCCC2)c1,0.9%,3.4%,-119.5*,0.2%,-1.2%,0.8%
COc1ccc(NS(=O)(=O)c2ccc3oc(SCc4ccc(F)cc4)nc3c2)cc1,-21.9%,0.5%,4.0,0.2%,14.7%,15.8µM*
CCOC(=O)C1CCCN(C(=O)C2CCN(c3nnc(C)c4c(C)n(-c5ccccc5)nc34)CC2)C1 (stereo unspecified),·,6.4%,-0.7,10.0%,-0.9%,·
O=C(Nc1ccc(Br)cc1F)c1ccc2c(c1)N(Cc1ccccc1)C(=O)CS2=O (stereo unspecified),-26.3%,-8.7%,-71.9*,-0.7%,-9.4%,0.4%
Cc1ccc(C)c(NC(=O)c2ccc3c(c2)N(Cc2ccc(F)cc2)C(=O)CS3=O)c1 (stereo unspecified),-1.1%,0.9%,·,-0.4%,-5.5%,?
Cc1ccc(S(=O)(=O)NCCC(=O)N2CCN(S(=O)(=O)c3cccc(F)c3)CC2)cc1C,-5.2%,-6.2%,-67.0*,0.1%,·,-3.5%
COc1ccc(C(O)(C2CCCCC2)C(CN2CCOCC2)c2ccccc2)cc1 (stereo unspecified),-1.4%,-3.1%,-89.7*,0.0%,20.9%,-14.1%
CC1Cc2cc(/C(O)=C3/C(=O)C(=O)N(CCN4CCOCC4)C3c3ccc([N+](=O)[O-])cc3)ccc2O1 (stereo unspecified),-2.9%,8.8%,-14.3,-0.2%,-10.7%,1.1%
CC(CCc1ccccc1)NC(=O)COC(=O)c1ccc(S(C)(=O)=O)c([N+](=O)[O-])c1 (stereo unspecified),0.1%,5.1%,-89.2*,-0.1%,?,3.8%
CC(CC(C#N)(c1ccccc1)C(C)C)N(C)C (stereo unspecified),·,·,-4.5,·,·,·
CC1(C)OC(=O)C(=Cc2ccc(-c3ccc(S(N)(=O)=O)cc3)o2)C(=O)O1,-3.8%,-4.1%,-104.7*,0.7%,17.4%,-2.2%
O=C(NCCCNC(=O)c1cncc(O)c1)c1cncc(O)c1,3.9%,-5.0%,-4.5,-0.8%,-2.4%,-0.4%
CCn1nc(C)cc1-c1nnc(SCC(=O)Nc2ccccc2)n1CCCOC,1.6%,5.0%,-2.6,-2.5%,3.7%,-8.3%
Cc1cc(C)n(CC(O)Cn2c3ccccc3c3ccccc32)n1 (stereo unspecified),-3.9%,8.0%,-5.3,-1.4%,1.1%,15.8µM*
CC(CCc1ccccc1)NC(=O)COC(=O)c1ccc([N+](=O)[O-])cc1 (stereo unspecified),-3.7%,-17.8%,-6.2,1.0%,4.2%,-12.6%
Cc1cc(C(=O)CSc2nnc(-c3ccccc3)n2Cc2ccc3c(c2)OCO3)c(C)n1C,-0.3%,-1.8%,-4.0,0.5%,-4.2%,0.1%
COCCCNC(=O)c1oc2c(c1C)-c1nn(Cc3cccc(Cl)c3)cc1CC2,·,-0.3%,-16.1,-0.9%,12.4%,·
Cc1ccccc1OCC(=O)Nc1ccc2nc(SCC(=O)N3CCCC3)sc2c1,·,-0.1%,-86.4*,2.9%,6.5%,·
Cc1ccc(-c2nnn(CC(=O)N(CC(=O)NC3CCCCC3)c3ccccc3F)n2)o1,2.1%,18.3%,-3.9,-1.8%,-1.2%,14.1%
CCCCn1c(=N)n(CCOc2ccc(C)cc2)c2ccccc21,1.0%,-2.7%,-75.2*,2.4%,24.8%,-27.1%
CCOC(=O)c1cc(-c2ccccc2)n(CC(=O)N(C)c2ccc(OC)cc2)c1C,·,0.4%,-74.3*,-3.1%,-7.1%,·
N#C/C(=C\c1c[nH]c2ccccc12)C(=O)c1ccc(O)c(O)c1,·,·,·,·,·,0.0%
C[C@@H](C(=O)OCC(=O)c1ccc(F)c(F)c1)N1C(=O)C2CCCCC2C1=O (stereo partly specified),-0.5%,1.3%,-3.2,·,·,·
Cc1c(C(=O)NCCCN2CCCCC2)oc2ccc3c(c12)C(O)CC1(CCCCC1)O3 (stereo unspecified),-11.5%,21.6%,5.9,1.4%,-5.2%,-6.6%
O=c1[nH]c(SCc2ccc(Cl)cc2)nc2ccsc12,-2.3%,11.5%,4.7,0.4%,-53.4%,-6.6%
SMILES,ASM inhibitor,ERG-DNA inh,RXFP1 antag,RXFP1 agonist,miR-21 act,Mito fusion act
O=C(NNc1cc(N2CCOCC2)nc(N2CCOCC2)n1)c1ccc(Cl)c(Cl)c1,-9.8%,·,3.0,-0.4%,1.0%,-7.7%
COc1ccc(-c2cc(=O)oc3c(C)c(OC(C)C(C)=O)ccc23)cc1 (stereo unspecified),-12.7%,5.6%,-0.2,1.5%,-14.8%,22.4µM*
Cc1ccc(-c2cc(C(=O)N/N=C/C=C/c3ccccc3)n[nH]2)s1,-24.7%,7.1%,-18.9,0.7%,-7.3%,15.8µM*
COCCn1c(SC(C)C(=O)NCC2CCCO2)nc2scc(-c3ccc(F)cc3)c2c1=O (stereo unspecified),-2.6%,7.9%,-29.8,-0.6%,·,-4.2%
CC(C)C(Cl)=NOC(=O)Nc1ccc(S(N)(=O)=O)cc1,0.7%,-4.0%,-73.3*,·,·,·
CC(C)(C)CC(=O)OCC(=O)[C@@]1(O)CC[C@H]2[C@@H]3CCC4=CC(=O)C=C[C@]4(C)[C@H]3[C@@H](O)C[C@@]21C,·,·,-19.2,·,·,·
O=C(Nc1ccsc1C(=O)O)c1cccc(C(F)(F)F)c1,10.6%,-2.5%,1.5,-0.7%,-71.8%,5.9%
CCC1(c2ccccc2)SCC(c2ccccc2)=NC1=O (stereo unspecified),-9.2%,-1.0%,-61.7*,·,·,·
CSc1nc(-c2cccs2)c(C#N)c(=O)[nH]1,18.8%,0.3%,23.0,14.1µM*,-6.8%,-3.9%
O=C(Nc1ccsc1C(=O)O)c1cccc(Oc2ccccc2)c1,13.8%,8.7%,-80.3*,10.1%,15.4%,29.4%
Cc1ccc(C(=O)NNc2cc(N3CCCC3)nc(N3CCCC3)n2)cc1,-7.6%,5.8%,-62.3*,-0.1%,21.5%,-0.4%
Oc1cccc(-c2c3nc(c(-c4cccc(O)c4)c4ccc([nH]4)c(-c4cccc(O)c4)c4nc(c(-c5cccc(O)c5)c5ccc2[nH]5)CC4)C=C3)c1,·,·,-100.3*,·,·,·
N#Cc1c(-c2cccs2)nc(SCc2ccc(Cl)cc2)[nH]c1=O,13.8%,-0.4%,-3.4,15.8µM*,-2.0%,-4.9%
O=[N+]([O-])c1ccc(Nc2nc(N/N=C/c3cccc(F)c3)nc(N3CCCC3)n2)cc1,-7.3%,-4.0%,-6.3,0.0%,24.3%,15.8µM*
Cc1cccc(CNC(=O)c2oc3c(c2C)-c2nn(Cc4ccccc4Cl)cc2CC3)c1,·,6.6%,-66.1*,12.2%,-16.6%,·
CCOc1ccc(CNC(=O)c2oc3c(c2C)-c2nn(Cc4cccc(Cl)c4)cc2CC3)cc1,·,2.6%,-78.3*,8.0%,-0.9%,·
COc1cccc(/C=N/Nc2nc(Nc3ccc([N+](=O)[O-])cc3)nc(N3CCCC3)n2)c1O,-11.6%,7.8%,-31.9,-1.4%,18.9%,4.5%
O=C(CN1CCCCC1)Nc1c2c(nc3ccccc13)N(c1ccccc1)CC2,i,0.4%,48.3,25.1µM*,11.4%,-8.5%
O=C(O)CN1C(=O)/C(=C/c2ccccc2Br)Oc2ccccc21,72.7%,-1.3%,6.3,10.0%,-0.7%,4.1%

# Assay outcomes (PubChem BioAssay)
